Hits are enriched below; roughly 2.2% of the tested compounds scored in any of these assays.
CRFBP-R2 agonist: agonists of human CRF-binding protein/CRF-R2 receptor complex. HEK293 CRF-R2/CRF-BP, calcium dye fluorescence (FLIPR); percent of saturating CRF peptide response. AID 588473. activation, % at 13.2 µM. 0.46% of 350,000 active;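 active = activation of at least 50%, plus an integration ratio under a set limit after plate pattern correction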
Myeloid diff MLP: compounds promoting myeloid differentiation. ER-HoxA9 myeloid progenitors, lysozyme-GFP differentiation, flow cytometry. AID 624256. 1% of 360,000 active. calls only at 10 µM;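 active = normalized GFP-positive differentiation at or above the plate's own cutoff, the solvent-only control mean plus 3 SD; inconclusive = no clear call, values can overlap the other calls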;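 also: cells exposed to compound for four days before flow analysis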
CRFR2-BP antag: blocks CRF-induced signaling of the CRF-BP/CRF-R2 complex | HEK293 CRF-R2/CRF-BP, CRF-induced calcium fluorescence | inhibition, % at 11.8 µM | 0.59% of 350,000 active;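 active = inhibition of the ligand-induced calcium signal above about 50% at the single tested concentration, limit read from the data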
RTF Ca sens inh: cardiac RTF calcium desensitization | P19429+P45379 | IANBD-labeled cardiac RTF, Ca2+ fluorescence | 0.12% of 340,000 active | inhibition, % at 7.15 µM;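 active = inhibition above the mean inhibition of all tested compounds plus 3 SD, cut at about 17% in these data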;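 also: assay run at fixed EC70 calcium of 1.6 mM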
RTF Ca sens act: cardiac RTF calcium sensitization. P19429+P45379. IANBD-labeled TnC RTF fluorescence at EC20 calcium; 0% EC20 calcium, 100% full calcium. activation, % at 7.2 µM. 0.24% of 340,000 active. AID 493008;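 active = activation above the mean over all tested compounds plus 3 SD, cut at about 30% in these data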;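 also: rise in fluorescence read as greater calcium sensitivity of cardiac thin filaments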
RTF Ca inh conf: confirmation of inhibitors of cardiac thin filament calcium sensitivity. 8% of 360 active. reconstituted cardiac thin filaments, calcium sensitivity fluorescence. inhibition, % at 7.15 µM. shares compounds with RTF Ca sens inh; in the data active = inhibition above about 18%
Hits are given with their value.

`O=C(CCCN1C(=O)c2cccc3cccc(c23)C1=O)NC1CCS(=O)(=O)C1` (stereo not drawn) gave CRFBP-R2 agonist inactive, Myeloid diff MLP inactive, CRFR2-BP antag inactive, RTF Ca sens inh inactive and RTF Ca sens act inactive.
Screening CCCOc1ccccc1C1NC(=O)NC(C)=C1C(=O)OCCOC (stereo not drawn) returned CRFBP-R2 agonist inactive, CRFR2-BP antag inactive, RTF Ca sens inh 19.2, RTF Ca sens act inactive and RTF Ca inh conf inactive.
CC(C)c1nc(SCC(=O)N2CCCCCC2)c2c(=O)n(C)c(=O)n(C)c2n1 was read as CRFBP-R2 agonist inactive, Myeloid diff MLP inactive, CRFR2-BP antag inactive, RTF Ca sens inh inactive and RTF Ca sens act inactive.
C=CC(=O)Oc1ccc(N2Cc3ccccc3C2=O)cc1 was read as CRFBP-R2 agonist inactive, Myeloid diff MLP inactive and CRFR2-BP antag 97.
For Cc1cccc(N=NC(=S)NNc2cccc(C)c2)c1 the results were CRFBP-R2 agonist inactive, Myeloid diff MLP inactive, CRFR2-BP antag inactive, RTF Ca sens inh inactive and RTF Ca sens act inactive.
O=C(COc1ccc(Br)cc1Br)NC(=S)N1CCCc2ccccc21 was read as CRFBP-R2 agonist inactive, Myeloid diff MLP inactive, CRFR2-BP antag inactive, RTF Ca sens inh 17, RTF Ca sens act inactive and RTF Ca inh conf inactive.
Screening CCN(CC)c1ccc(/C=C2\SC(N)=NC2=O)cc1 returned CRFBP-R2 agonist inactive, Myeloid diff MLP active, CRFR2-BP antag inactive, RTF Ca sens inh inactive and RTF Ca sens act 33.
`Cc1cc(N)n(-c2ccc3ccccc3c2)n1` gave CRFBP-R2 agonist inactive, Myeloid diff MLP active, CRFR2-BP antag inactive, RTF Ca sens inh inactive and RTF Ca sens act inactive.
`CCOc1cc(/C=C/C(=O)c2ccc(O)cc2)ccc1OCC(=O)N(C)C` gave CRFBP-R2 agonist inactive, Myeloid diff MLP inactive, CRFR2-BP antag inactive, RTF Ca sens inh inactive and RTF Ca sens act inactive.
Cc1cc(NC(=O)c2ccc(Cl)cc2)c(C)cc1O was read as CRFBP-R2 agonist inactive, Myeloid diff MLP inactive, CRFR2-BP antag inactive, RTF Ca sens inh inactive and RTF Ca sens act inactive.
For CCn1c(=O)cc(SCC(=O)Nc2cccc(C)n2)c2ccccc21 the results were CRFBP-R2 agonist inactive, Myeloid diff MLP inactive, CRFR2-BP antag inactive, RTF Ca sens inh 18.2, RTF Ca sens act inactive and RTF Ca inh conf inactive.
For Cc1ccccc1CSc1nnc(-c2cccs2)n1Cc1ccco1 the results were CRFBP-R2 agonist inactive, Myeloid diff MLP inactive, CRFR2-BP antag inactive, RTF Ca sens inh inactive and RTF Ca sens act inactive.
For CCCC1CCC(C(=O)Nn2c(C)nc3ccccc3c2=O)CC1 (stereo not drawn) the results were CRFBP-R2 agonist inactive, Myeloid diff MLP inactive, CRFR2-BP antag inactive, RTF Ca sens inh inactive and RTF Ca sens act inactive.
CC1(C)CC(=O)C(Sc2ccccc2)=C(O)C1 was read as CRFBP-R2 agonist inactive, Myeloid diff MLP inactive, CRFR2-BP antag inactive, RTF Ca sens inh 56, RTF Ca sens act inactive and RTF Ca inh conf inactive.
Cc1noc(C)c1COc1ccc(C(=O)OCc2nnc(-c3ccc(Cl)cc3)o2)cc1 was read as CRFBP-R2 agonist inactive, Myeloid diff MLP inactive, CRFR2-BP antag inactive, RTF Ca sens inh inactive and RTF Ca sens act inactive.
C(=C\c1ccccc1)/CSc1nnc(-c2ccncc2)n1Cc1ccco1 was read as CRFBP-R2 agonist inactive, Myeloid diff MLP inactive, CRFR2-BP antag inactive, RTF Ca sens inh inactive and RTF Ca sens act inactive.
For CC(C)(C)OC(=O)C[C@H]1C/C=C\C[C@H](CC(=O)NCCO)C(=O)N2CCC[C@@H]2COC1=O the results were CRFBP-R2 agonist inactive, Myeloid diff MLP inactive, CRFR2-BP antag inactive, RTF Ca sens inh inactive and RTF Ca sens act inactive.
CN(C(=O)c1cccc(NC(=O)Cc2ccc(NC(=O)C3CCCN(C(=O)C4CC4)C3)cc2)c1)C1CCC1 (stereo not drawn) was read as CRFBP-R2 agonist inactive, Myeloid diff MLP inactive, CRFR2-BP antag inactive, RTF Ca sens inh inactive and RTF Ca sens act inactive.
Screening COC(=O)c1[nH]c2c(c1C)C(=O)CC(c1cc(OC)ccc1OC)C2 (stereo not drawn) returned CRFBP-R2 agonist inactive, Myeloid diff MLP active, CRFR2-BP antag inactive, RTF Ca sens inh inactive and RTF Ca sens act inactive.
Cn1c(NC(=O)c2ccc(S(=O)(=O)N3CCCCC3)cc2)cc(=O)n(C)c1=O was read as CRFBP-R2 agonist inactive, Myeloid diff MLP inactive, CRFR2-BP antag inactive, RTF Ca sens inh 17.0, RTF Ca sens act inactive and RTF Ca inh conf inactive.
Screening Cc1ccc(S(=O)(=O)Nc2c(C(=O)O)[nH]c3ccccc23)c(C)c1 returned CRFBP-R2 agonist inactive, Myeloid diff MLP inactive, CRFR2-BP antag inactive, RTF Ca sens inh inactive and RTF Ca sens act inactive.
